Data: PubChem BioAssay AID2521 (Sanford-Burnham Center for Chemical Genomics, 2010)
Out of some 330,000 compounds screened, about 1,100 (0.33%) were called active. The entries come from a sample that favours actives as a whole. A number with no mark means an inactive call.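 How the source made its calls: active means inhibition above about 40% at 20 µM (limit read from the data); inactive means the rest.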

Biological target: Apelin receptor (Homo sapiens) (UniProt P35414)
Test: antagonists of human apelin receptor APJ, primary screen, CHO-K1 cells, beta-arrestin complementation, luminescence (AID 2521);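 further: cells challenged with 10 nM apelin-13 agonist together with compound; plate controls were apelin-13 plus DMSO wells for no effect and DMSO wells lacking apelin-13 for full effect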
Conditions: at 20 µM, active compounds read high

Apelin receptor (Homo sapiens), sequence (P35414 whole entry, looked up): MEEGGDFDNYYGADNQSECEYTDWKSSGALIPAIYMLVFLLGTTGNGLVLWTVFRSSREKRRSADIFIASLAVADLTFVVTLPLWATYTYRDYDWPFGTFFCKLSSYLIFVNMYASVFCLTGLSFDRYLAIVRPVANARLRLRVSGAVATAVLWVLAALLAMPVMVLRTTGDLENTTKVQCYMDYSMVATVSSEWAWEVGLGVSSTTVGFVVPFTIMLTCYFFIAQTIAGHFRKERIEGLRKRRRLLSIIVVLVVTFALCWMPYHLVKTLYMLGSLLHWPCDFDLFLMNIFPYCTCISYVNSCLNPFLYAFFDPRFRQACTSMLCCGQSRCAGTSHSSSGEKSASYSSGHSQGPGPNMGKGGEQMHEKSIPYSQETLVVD

Row | Compound | inhibition
1 | COc1cc(Cn2c(N)c(C(=O)NCc3ccco3)c3nc4ccccc4nc32)cc(OC)c1OC | 34%
2 | CCOC(=O)c1c(N)n(Cc2ccccc2)c2nc3ccccc3nc12 | 42.7% (active)
3 | COc1ccc(Br)cc1CNCCc1cccc(Cl)c1 | 17.7%
4 | CC/C(=N\NC(=O)c1ccccc1O)c1c(O)n(Cc2ccccc2)c(=O)[nH]c1=O | -28%
5 | C=CC12CN(C)[C@@H]3C4CO[C@H](C[C@H]41)[C@]1(C(=O)Nc4ccccc41)[C@@H]32 (stereo not given in full) | -19.7%
